Test results published in PubChem BioAssay (NCI).
About 79,000 compounds went through this panel and 15% of them were active in at least one assay; those are over-represented in the sample as a whole. Unmarked numbers belong to inactive results. Calls of active or inactive are those of the source. No stated cut-off is given here; in the data, active means growth inhibition above about 70%; inactive means the rest.

Experiments:
[1] = NCI Yeast Anticancer Drug Screen. Data for the rad50 strain (AID 155);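 further: 0% = growth of vehicle-only cultures of the same strain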; details: S. cerevisiae rad50 strain growth inhibition, stronger effect = higher value
How it was run: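 Genetically altered yeast (DNA repair pathway); compound treatment; growth inhibition vs vehicle ctrl.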

[2] = NCI Yeast Anticancer Drug Screen. Data for the mec2-1 strain (AID 157); details: S. cerevisiae mec2-1 strain, stronger effect = higher value
How it was run: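 Strain: mec2-1 (DNA repair/cell cycle alteration). Compound exposure, then growth measured; inhibition expressed relative to vehicle.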

[3] = NCI Yeast Anticancer Drug Screen. Data for the sgs1 mgt1 strain (AID 161);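 further: 0% = growth of cultures given vehicle only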; details: S. cerevisiae sgs1 mgt1 strain, stronger effect = higher value
How it was run: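 Genetically altered yeast, compound exposure, growth inhibition relative to vehicle.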

[4] = NCI Yeast Anticancer Drug Screen. Data for the cln2 rad14 strain (AID 165);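 further: 0% = growth equal to vehicle treated cultures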; details: S. cerevisiae cln2 rad14 strain, stronger effect = higher value
How it was run: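 Compounds are applied to the cln2 rad14 yeast strain, and growth is then compared with that of vehicle-treated cultures to give inhibition.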

[5] = NCI Yeast Anticancer Drug Screen. Data for the bub3 strain (AID 167); details: S. cerevisiae bub3 mutant strain, stronger effect = higher value
How it was run: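 Yeast carrying a defined mutation is treated with each compound, and growth is compared with that of vehicle-exposed cells to give inhibition.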

[6] = NCI Yeast Anticancer Drug Screen. Data for the mlh1 rad18 strain (AID 175); details: S. cerevisiae mlh1 rad18 strain growth inhibition, stronger effect = higher value
How it was run: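 Read-out is yeast growth inhibition, calculated against vehicle-only controls. The compound was applied to a strain engineered with DNA damage repair alterations.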

[7] = at 5.0 µM (retest, dose inferred, filed as 0.5)
[8] = at 50.0 µM (retest, dose inferred, filed as 5.0)

In the case of `COc1cccc2c1C(=O)c1c(O)c3c(c(O)c1C2=O)C[C@@](O)(C(O)CO)C[C@@H]3OC1CC(N(Cc2ccccc2)Cc2ccccc2)C(O)C(C)O1` (some centres not stated), the growth inhibition [1, 7] is reported as 45%, the growth inhibition [1, 8] is reported as 98% (active) and the growth inhibition ([1]; at 50.0 µM) is reported as 86.8% (active). For the same compound, the growth inhibition [2, 7] was 13%, the growth inhibition [2, 8] was 98% (active) and the growth inhibition ([2]; at 50.0 µM) was 85.8% (active). The growth inhibition [3, 7] was 29%, the growth inhibition [3, 8] was 98% (active) and the growth inhibition ([3]; at 50.0 µM) was 65.6%. For the same compound, the growth inhibition [4, 7] was 18%, the growth inhibition [4, 8] was 97% (active) and the growth inhibition ([4]; at 50.0 µM) was 45.1%. For the same compound, the growth inhibition [5, 7] was 20%, the growth inhibition [5, 8] was 98% (active) and the growth inhibition ([5]; at 50.0 µM) was 62%. For the same compound, the growth inhibition [6, 7] was 50%, the growth inhibition [6, 8] was 97% (active) and the growth inhibition ([6]; at 50.0 µM) was 84% (active).

With `CC1/C(=N\O)CC(c2ccccc2)N(C)C1c1ccccc1` (configuration not stated) the growth inhibition [1, 7] was 96% (active), the growth inhibition [1, 8] was 96% (active) and the growth inhibition ([1]; at 50.0 µM) was 98.2% (active). For the same compound, the growth inhibition [2, 7] was 96% (active), the growth inhibition [2, 8] was 98% (active) and the growth inhibition ([2]; at 50.0 µM) was 98.2% (active). The growth inhibition [3, 7] was 96% (active), the growth inhibition [3, 8] was 97% (active) and the growth inhibition ([3]; at 50.0 µM) was 97.7% (active). For the same compound, the growth inhibition [4, 7] was 58%, the growth inhibition [4, 8] was 78% (active) and the growth inhibition ([4]; at 50.0 µM) was 83.5% (active). For the same compound, the growth inhibition [5, 7] was 94% (active), the growth inhibition [5, 8] was 96% (active) and the growth inhibition ([5]; at 50.0 µM) was 98% (active). For the same compound, the growth inhibition [6, 7] was 95% (active), the growth inhibition [6, 8] was 97% (active) and the growth inhibition ([6]; at 50.0 µM) was 97.7% (active).

In the case of `COc1cc(/C=C/C(=N\NC(=O)c2ccccc2)c2sc(Nc3ccc(Cl)c(Cl)c3)nc2C)ccc1O`, the growth inhibition [1, 7] is reported as 49%, the growth inhibition [1, 8] is reported as 49% and the growth inhibition ([1]; at 50.0 µM) is reported as 91.2% (active). The growth inhibition [2, 7] was 29%, the growth inhibition [2, 8] was 29% and the growth inhibition ([2]; at 50.0 µM) was 89.8% (active). The growth inhibition [3, 7] was 52%, the growth inhibition [3, 8] was 52% and the growth inhibition ([3]; at 50.0 µM) was 89.7% (active). For the same compound, the growth inhibition [4, 7] was 14%, the growth inhibition [4, 8] was 14% and the growth inhibition ([4]; at 50.0 µM) was 88.2% (active). For the same compound, the growth inhibition [5, 7] was 28%, the growth inhibition [5, 8] was 28% and the growth inhibition ([5]; at 50.0 µM) was 90.5% (active). The growth inhibition [6, 7] was 30%, the growth inhibition [6, 8] was 30% and the growth inhibition ([6]; at 50.0 µM) was 88.9% (active).

`O=C(CSSCC(=O)Nc1ccccc1)Nc1ccccc1` showed a growth inhibition [1, 7] of -6%, a growth inhibition [1, 8] of 15% and a growth inhibition ([1]; at 50.0 µM) of 29.6%. The growth inhibition [2, 7] was 1%, the growth inhibition [2, 8] was 35% and the growth inhibition ([2]; at 50.0 µM) was 17.5%. It also gave a growth inhibition [3, 7] of 1%, a growth inhibition [3, 8] of -10% and a growth inhibition ([3]; at 50.0 µM) of 54.8%. The growth inhibition [4, 7] was -5%, the growth inhibition [4, 8] was 10% and the growth inhibition ([4]; at 50.0 µM) was 48.2%. For the same compound, the growth inhibition [5, 7] was -12%, the growth inhibition [5, 8] was 6% and the growth inhibition ([5]; at 50.0 µM) was 22.8%. For the same compound, the growth inhibition [6, 7] was -12%, the growth inhibition [6, 8] was 19% and the growth inhibition ([6]; at 50.0 µM) was 22%.

In the case of `COc1ccc(OCC(O)CN2CCN(c3cccc(Cl)c3)CC2)cc1` (configuration not stated), the growth inhibition [1, 7] is reported as -2%, the growth inhibition [1, 8] is reported as -3% and the growth inhibition ([1]; at 50.0 µM) is reported as 72.5% (active). It also gave a growth inhibition [2, 7] of 15%, a growth inhibition [2, 8] of 28% and a growth inhibition ([2]; at 50.0 µM) of 37.6%. For the same compound, the growth inhibition [3, 7] was 1%, the growth inhibition [3, 8] was 23% and the growth inhibition ([3]; at 50.0 µM) was 95.5% (active). The growth inhibition [4, 7] was -6%, the growth inhibition [4, 8] was -7% and the growth inhibition ([4]; at 50.0 µM) was 33.6%. For the same compound, the growth inhibition [5, 7] was -4%, the growth inhibition [5, 8] was 8% and the growth inhibition ([5]; at 50.0 µM) was 42.6%. For the same compound, the growth inhibition [6, 7] was 20%, the growth inhibition [6, 8] was 31% and the growth inhibition ([6]; at 50.0 µM) was 69.9%.

In the case of `CCC(=C(c1ccc(OCCN(C)C)cc1)c1cccc(O)c1)c1ccccc1` (mixture of isomers), the growth inhibition [1, 7] is reported as 34%, the growth inhibition [1, 8] is reported as 97% (active) and the growth inhibition ([1]; at 50.0 µM) is reported as 86% (active). For the same compound, the growth inhibition [2, 7] was 10%, the growth inhibition [2, 8] was 99% (active) and the growth inhibition ([2]; at 50.0 µM) was 62%. The growth inhibition [3, 7] was 44%, the growth inhibition [3, 8] was 98% (active) and the growth inhibition ([3]; at 50.0 µM) was 96.5% (active). The growth inhibition [4, 7] was 34%, the growth inhibition [4, 8] was 97% (active) and the growth inhibition ([4]; at 50.0 µM) was 76.9% (active). The growth inhibition [5, 7] was 23%, the growth inhibition [5, 8] was 99% (active) and the growth inhibition ([5]; at 50.0 µM) was 76.5% (active). For the same compound, the growth inhibition [6, 7] was 64%, the growth inhibition [6, 8] was 98% (active) and the growth inhibition ([6]; at 50.0 µM) was 94% (active).

With `Cc1ccc([S@](=O)c2occc2C=O)cc1` the growth inhibition [1, 7] was 37%, the growth inhibition [1, 8] was 88% (active) and the growth inhibition ([1]; at 50.0 µM) was 74.5% (active). For the same compound, the growth inhibition [2, 7] was 29%, the growth inhibition [2, 8] was 98% (active) and the growth inhibition ([2]; at 50.0 µM) was 88.5% (active). The growth inhibition [3, 7] was 38%, the growth inhibition [3, 8] was 98% (active) and the growth inhibition ([3]; at 50.0 µM) was 84.5% (active). For the same compound, the growth inhibition [4, 7] was 23%, the growth inhibition [4, 8] was 43% and the growth inhibition ([4]; at 50.0 µM) was 13.4%. The growth inhibition [5, 7] was 43%, the growth inhibition [5, 8] was 98% (active) and the growth inhibition ([5]; at 50.0 µM) was 62.6%. The growth inhibition [6, 7] was 41%, the growth inhibition [6, 8] was 96% (active) and the growth inhibition ([6]; at 50.0 µM) was 88.2% (active).

`NC(=O)NOCC1NC(=O)NC1=O` (configuration not stated) gave a growth inhibition [1, 7] of -24%, a growth inhibition [1, 8] of -4% and a growth inhibition ([1]; at 50.0 µM) of -4.95%. It also gave a growth inhibition [2, 7] of -10%, a growth inhibition [2, 8] of -13% and a growth inhibition ([2]; at 50.0 µM) of -13.1%. The growth inhibition [3, 7] was -16%, the growth inhibition [3, 8] was -10% and the growth inhibition ([3]; at 50.0 µM) was -21.4%. The growth inhibition [4, 7] was 8%, the growth inhibition [4, 8] was -2% and the growth inhibition ([4]; at 50.0 µM) was -11.1%. For the same compound, the growth inhibition [5, 7] was -3%, the growth inhibition [5, 8] was -3% and the growth inhibition ([5]; at 50.0 µM) was -21.8%. It also gave a growth inhibition [6, 7] of 1%, a growth inhibition [6, 8] of 8% and a growth inhibition ([6]; at 50.0 µM) of -16.3%.

`O=S(=O)(N=S(c1ccc(Cl)cc1)c1ccc(Cl)cc1)c1ccccc1` showed a growth inhibition [1, 7] of 0%, a growth inhibition [1, 8] of 10% and a growth inhibition ([1]; at 50.0 µM) of 49.2%. The growth inhibition [2, 7] was -8%, the growth inhibition [2, 8] was 5% and the growth inhibition ([2]; at 50.0 µM) was -14.4%. For the same compound, the growth inhibition [3, 7] was -1%, the growth inhibition [3, 8] was 12% and the growth inhibition ([3]; at 50.0 µM) was 4.5%. It also gave a growth inhibition [4, 7] of 9%, a growth inhibition [4, 8] of 28% and a growth inhibition ([4]; at 50.0 µM) of -32.4%. It also gave a growth inhibition [5, 7] of 5%, a growth inhibition [5, 8] of 19% and a growth inhibition ([5]; at 50.0 µM) of 27.2%. It also gave a growth inhibition [6, 7] of 0%, a growth inhibition [6, 8] of 10% and a growth inhibition ([6]; at 50.0 µM) of 12.8%.
